One may read the AC50 as the concentration giving half of the maximal activity seen.

The source made the active and inactive calls. Rule for the calls: active = hit-call score of the fitted dose curve at least 0.9, where 1 is the maximum; inactive = score below 0.9.

Read-out in this assay: DNA damage-inducible transcript 3 (DDIT3), DDIT3 (gene 1649)
In words: LTEA_HepaRG_DDIT3: Life Technologies and Expression Analysis (LTEA) Assay for DNA damage-inducible transcript 3 (DDIT3) using HepaRG (AID 2283488). The following applies: mRNA level, 48 h; actives raise or lower the signal. On the procedure: LTEA_HepaRG is a cell based, multiplexed-readout assay that uses HepaRG, a human liver cell line, with measurements taken at 48 hours after chemical dosing on a 96-well plate.LTEA_HepaRG_DDIT3 is one of 102 assay component(s) measured in the LTEA HepaRG cell culture assay. It is a marker of Oxidative Stress.Data from the assay component LTEA_HepaRG_DDIT3 was analyzed into 1 endpoint. This assay endpoint, LTEA_HepaRG_DDIT3, was analyzed with bidirectional fitting relative to DMSO as the negative control and baseline of activity. Using a type of inducible reporter, measures of mRNA induction for gain or loss-of-signal activity can be used to understand regulation of transcription factor activity. To generalize the intended target to other relatable targets, this assay endpoint is annotated to the dna binding intended target family, where the subfamily is basic leucine zipper.
A total of 1060 chemcials from the ToxCast library were tested in eight-point concentration-response experiments. Cell culture and cytotoxicity assays were conducted at Thermo Fisher Scientific's Custom Services facility (Madison, WI). A single lot of human HepaRG cells (Thermo Fisher Scientific, Frederick, MD) was used for the cell culture experiments. 96-well format collagen type I coated plates of human HepaRG cells were prepared using established methods. Briefly, cryopreserved HepaRG cells were thawed, plated at a density of approximately 100,000 cells/well in HepaRG Thaw, Plate, and General Purpose media (HPRG770, Thermo Fisher Scientific), and incubated for 48 hours. 0.5% DMSO was selected as vehicle control to balance the requisite need of DMSO in HepaRG cultures to maintain differentiation (for example, baseline metabolism, proportions of hepatocytes vs. cholangiocytes), while enabling further hepatic receptor pathway activation (for example, PXR and CAR) in response to chemical exposure. 48 hours after plating, the culture medium was replaced with HepaRG Serum-Free Incudtion Media. Cells were exposed to each test chemical in duplicate and maintained in CO2 incubators for another 48 hours. Chemical plates were thawed to room temperature and 200x concentrations of treatment groups were prepared. 8-point conentration-reponse curves were made with the highest exposure at 100 uM, followed by half-log dilutions, all in 0.5% DMSO. Each test plate contained variouse controls, induction positive controls (1mM phenobarbital), cytotoxicity positive controls ([…] aflatoxin B1), vehicle controls (0.5% DMSO), and total lysis controls (0.5% DMSO). Cell morphology images were taken using an Essen IncuCyte FLR automated microscope, with six 96-well plates imaged in about 24 minutes. Images were captured and exported and JPEG files. Spent culture media was transfered to black-well plates for the LDH assay, and remaining media was sorted at -80 C for later use. Cells were treated with RLT buffer and frozen until shipped for gene expression analysis. Total RNA was isolated from the cell suspension in 75 uL of Buffer RLT (Qiagen, Germantown, MD 20874) by Quintiles/Expression Analysis (Durham, NC) using a custom isolation procedure. Total RNA from each plate well was transferred to a preamplification plate. Fluidigm's 96.96 Dynamic ArrayTM (Fluidigm, Amsterdam, the Netherlands) technology was used for gene expression analyses by quantitative reverse transcription polymerase chain reaction (qRT-PCR, performed by Quintiles/Expression Analysis, Durham, NC)89. Standard TaqManTM Assays (Applied Biosystems/ThermoFisher Scientific, Foster City, CA) were used to assess the expression of 93 genes selected based on their selectivity and sensitivity to important hepatic receptors known to be modulated by environmental chemicals; importance in human hepatocyte functionality; and hepatotoxicity. […]
For the molecule `C=C(C)CN(CC)c1c([N+](=O)[O-])cc(C(F)(F)F)cc1[N+](=O)[O-]`, the molecule was called inactive.
The same measure, in the same setting: the entry for `COCC(C)N(C(=O)CCl)c1c(C)csc1C` (stereo not given) is “inactive”.
Regarding `CS(=O)(=O)c1cc(C(F)(F)F)ccc1C(=O)c1cnoc1C1CC1`, the result was inactive.
On to `CCCCC(C#N)(Cn1cncn1)c1ccc(Cl)cc1` (stereo not given), for which the AC50 was 67.8 µM (active).
With `COC(=O)NC(=S)Nc1ccccc1NC(=S)NC(=O)OC`, the outcome was inactive.
As for `CC1(C)C(C=C(Cl)Cl)C1C(=O)OC(C#N)c1cccc(Oc2ccccc2)c1` (stereo not given), the outcome was inactive.
On to `CC(C)N1C(=O)N(c2ccccc2)CSC1=NC(C)(C)C`, for which the AC50 was 73.8 µM (active).
Regarding `Clc1nc(Cl)nc(Nc2ccccc2Cl)n1`, the molecule was classed as inactive.
On to `CC(C)(C)C(=O)C(Oc1ccc(Cl)cc1)n1cncn1` (stereo not given), for which the call was inactive.
The same measure, in the same setting: the result for `CCCCOCN(C(=O)CCl)c1c(CC)cccc1CC` reads “inactive”; that for `CSC(=O)c1c(C(F)F)nc(C(F)(F)F)c(C(=O)SC)c1CC(C)C`, “inactive”.
`C=CCOC(=O)C(C)(C)OC(=O)c1cc(-n2c(=O)cc(C(F)(F)F)n(C)c2=O)ccc1Cl`: the outcome was inactive.
Same read-out and setting: the result for `CCOC(=O)C(C)OC(=O)c1cc(Oc2ccc(C(F)(F)F)cc2Cl)ccc1[N+](=O)[O-]` (stereo not given) reads “inactive”; that for `CCN(CC)C(=O)C(C)Oc1cccc2ccccc12` (stereo not given), “inactive”.
Take `Cc1nc(N(C)C)nc(OC(=O)N(C)C)c1C`: the call was inactive.
Still for that read-out and setting: the entry for `O=C1C2CC=CCC2C(=O)N1SC(Cl)(Cl)Cl` (stereo not given) is “inactive”; for `CCSC(=O)N1CCCCCC1` it is “inactive”; for `CNC(=O)N(C)c1nnc(C(C)(C)C)s1` it is “inactive”.
Same read-out and setting: the result for `CC1(C)C(C(=O)OC(C#N)c2cccc(Oc3ccccc3)c2)C1(C)C` (stereo not given) reads “inactive”.
Same read-out and setting: the entry for `Cc1cnc(C2=NC(C)(C(C)C)C(=O)N2)c(C(=O)O)c1` (stereo not given) is “inactive”.
`COP(=O)(OC)O/C(C)=C/C(=O)N(C)C`: the molecule was called inactive.
Same read-out and setting: the result for `COP(=S)(OC)SCn1nnc2ccccc2c1=O` reads “inactive”; that for `CC1(C)CON(Cc2ccccc2Cl)C1=O`, “inactive”; that for `CC(C)Oc1cccc(NC(=O)c2ccccc2C(F)(F)F)c1`, “inactive”.
Same read-out and setting: the entry for `N#CN=C1SCCN1Cc1ccc(Cl)nc1` is “inactive”.
On the same count and under the same terms, the result for `CN/C(=N\[N+](=O)[O-])NCc1cnc(Cl)s1` reads “inactive”; that for `CS(=O)(=O)c1ccc(C(=O)C2C(=O)CCCC2=O)c([N+](=O)[O-])c1`, “inactive”; that for `CCOc1nc(F)cc2nc(S(=O)(=O)Nc3c(Cl)cccc3Cl)nn12`, “inactive”.
`Cc1c(COC(=O)[C@@H]2[C@H](/C=C(\Cl)C(F)(F)F)C2(C)C)cccc1-c1ccccc1`: the half-maximal activity concentration (AC50) was 81.2 µM (active).
As for `N#Cc1c[nH]cc1-c1cccc2c1OC(F)(F)O2`, the outcome was inactive.
The same measure, in the same setting: the entry for `COC(=O)N(C(=O)N1CO[C@@]2(C(=O)OC)Cc3cc(Cl)ccc3C2=N1)c1ccc(OC(F)(F)F)cc1` is “inactive”; for `CCOP(=O)(OCC)Oc1nc(Cl)c(Cl)cc1Cl` it is “inactive”; for `CCCC(=NOCC)C1=C(O)CC(CC(C)SCC)CC1=O` (stereo not given) it is “inactive”.
With `CCOc1cc(C(C)(C)C)ccc1C1COC(c2c(F)cccc2F)=N1` (stereo not given), the half-maximal activity concentration (AC50) was 52.1 µM (active).
Regarding `CCNP(=S)(OC)O/C(C)=C/C(=O)OC(C)C` (stereo not given), the call was inactive.
Still for that read-out and setting: the entry for `COC(=O)NS(=O)(=O)c1ccc(N)cc1` is “inactive”.
For `OC(c1ccc(Cl)cc1)(c1ccc(Cl)cc1)C(Cl)(Cl)Cl`, the concentration at half-maximal activity (AC50) was 77.2 µM (active).
As to `N#Cc1c(Cl)cccc1Cl`, the result was inactive.
Take `CCN(CC)c1nc(C)cc(OP(=S)(OC)OC)n1`: the result was inactive.
Turning to `CCCCC(O)(Cn1cncn1)c1ccc(Cl)cc1Cl` (stereo not given), the AC50 was 77.4 µM (active).

The values are drawn from PubChem BioAssay (EPA / NIEHS).
